Laboratory results reported in PubChem BioAssay (EPA / NIEHS).
Calls of active or inactive are those of the source. Rule for the calls: active = hit-call score of the fitted dose curve at least 0.9, where 1 is the maximum; inactive = score below 0.9.

Key:
Conditions in all cases: mRNA level, 48 h; actives raise or lower the signal
[1] = read-out: Cytochrome P450 3A4 (Homo sapiens) (UniProt P08684); test: LTEA_HepaRG_CYP3A4: Life Technologies and Expression Analysis (LTEA) Assay for CYP3A4 using HepaRG (AID 2283487)
Outline: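 Differentiated HepaRG cells in serum-free induction medium exposed in duplicate for 48 h to 8 half-log concentrations up to 100 uM in 0.5% DMSO. CYP3A4 mRNA measured by qRT-PCR normalized to ACTB, GAPDH and POLR2A; bidirectional fit versus DMSO.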

[2] = read-out: DNA damage-inducible transcript 3 (DDIT3), DDIT3 (gene 1649); test: LTEA_HepaRG_DDIT3: Life Technologies and Expression Analysis (LTEA) Assay for DNA damage-inducible transcript 3 (DDIT3) using HepaRG (AID 2283488)
Outline: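 Differentiated human HepaRG cells in serum-free induction medium were exposed in duplicate for 48 h to 8 concentrations (top 100 uM, half-log steps, 0.5% DMSO). DDIT3 mRNA measured by TaqMan qRT-PCR, normalized to ACTB/GAPDH/POLR2A; bidirectional fit versus DMSO.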

[3] = read-out: Pro-epidermal growth factor (Homo sapiens) (UniProt P01133); test: LTEA_HepaRG_EGF: Life Technologies and Expression Analysis (LTEA) Assay for Epidermal growth factor (EGF) using HepaRG (AID 2283489)
Outline: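 EGF transcript measured by Fluidigm TaqMan qRT-PCR with three housekeeping genes for normalization, 48 h after dosing HepaRG cultures in duplicate (top 100 uM, half-log steps, 0.5% DMSO vehicle). Gain or loss relative to DMSO fitted.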

[4] = read-out: Early growth response protein 1 (EGR1) transcription factor, EGR1 (gene 1958); test: LTEA_HepaRG_EGR1: Life Technologies and Expression Analysis (LTEA) Assay for Early growth response protein 1 (EGR1) transcription factor using HepaRG (AID 2283490)
Outline: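 Differentiated HepaRG cells in serum-free induction medium exposed 48 hours, duplicate, to 8 half-log concentrations up to 100 uM in 0.5% DMSO. EGR1 mRNA measured by TaqMan qRT-PCR, normalized to ACTB, GAPDH, POLR2A; bidirectional fit versus DMSO.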

[5] = read-out: Ezrin (EZR), EZR (gene 7430); test: LTEA_HepaRG_EZR: Life Technologies and Expression Analysis (LTEA) Assay for Ezrin (EZR) using HepaRG (AID 2283491)
Outline: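 Differentiated human HepaRG cells, 48 h after plating, were exposed in serum-free induction medium for 48 hours to eight half-log concentrations up to 100 uM in 0.5% DMSO. EZR mRNA was measured by TaqMan qRT-PCR, normalized to ACTB, GAPDH and POLR2A, and fitted bidirectionally against DMSO.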

[6] = read-out: Cytochrome P450 3A7 (Homo sapiens) (UniProt P24462); test: LTEA_HepaRG_CYP3A7: Life Technologies and Expression Analysis (LTEA) Assay for CYP3A7 using HepaRG (AID 2283492)
Outline: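 CYP3A7 transcript measured by qRT-PCR (ACTB, GAPDH, POLR2A normalization) after 48 h chemical exposure of HepaRG cells in duplicate. Eight half-log concentrations, maximum 100 uM, 0.5% DMSO vehicle; bidirectional curve fitting against DMSO baseline.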

CYP3A5 (gene 1577) = test: LTEA_HepaRG_CYP3A5: Life Technologies and Expression Analysis (LTEA) Assay for CYP3A5 using HepaRG (AID 2283493)
Outline: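 Differentiated HepaRG cells in serum-free induction medium were dosed 48 h with test chemicals (8-point half-log series, top 100 uM, 0.5% DMSO, duplicate). CYP3A5 mRNA measured by qRT-PCR, normalized to ACTB, GAPDH, POLR2A; bidirectional fit versus DMSO.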

[7] = read-out: Fatty Acid-Binding Protein 1 (FABP1), FABP1 (gene 2168); test: LTEA_HepaRG_FABP1: Life Technologies and Expression Analysis (LTEA) Assay for Fatty Acid-Binding Protein 1 (FABP1) using HepaRG (AID 2283494)
Outline: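 Differentiated human HepaRG cells exposed 48 h in serum-free induction medium to eight half-log concentrations up to 100 uM (0.5% DMSO), duplicate. FABP1 mRNA by qRT-PCR, normalised to ACTB, GAPDH, POLR2A; bidirectional fitting against DMSO.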

[8] = read-out: Cytochrome P450 7A1 (Homo sapiens) (UniProt P22680); test: LTEA_HepaRG_CYP7A1: Life Technologies and Expression Analysis (LTEA) Assay for Cytochrome P450 7A1 (CYP7A1) using HepaRG (AID 2283496)
Outline: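 Gene expression endpoint in human HepaRG liver cells treated for 48 h with test chemicals (up to 100 uM, 0.5% DMSO). Values come from bidirectional concentration-response fitting versus DMSO.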

[9] = read-out: Glutathione S-Transferase (GSTA2), GSTA2 (gene 2939); test: LTEA_HepaRG_GSTA2: Life Technologies and Expression Analysis (LTEA) Assay for Glutathione S-Transferase (GSTA2) using HepaRG (AID 2283497)
Outline: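 Differentiated human HepaRG cells were exposed in duplicate for 48 h in serum-free induction medium, 8 points from 100 uM top in half-log steps, 0.5% DMSO. GSTA2 mRNA was measured by TaqMan qRT-PCR, normalized to ACTB, GAPDH and POLR2A; bidirectional fit versus DMSO.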

[10] = read-out: growth arrest and DNA damage 45 (GADD45G), GADD45G (gene 10912); test: LTEA_HepaRG_GADD45G: Life Technologies and Expression Analysis (LTEA) Assay for growth arrest and DNA damage 45 (GADD45G) using HepaRG (AID 2283499)
Outline: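 GADD45G transcript level by qRT-PCR (housekeeping-normalized: ACTB, GAPDH, POLR2A) after 48 h chemical treatment of a single HepaRG lot in serum-free induction medium; eight-point half-log series up to 100 uM in 0.5% DMSO, duplicates, up- or down-regulation scored.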

[11] = read-out: Glutamate-cysteine ligase regulatory (GCLM), GCLM (gene 2730); test: LTEA_HepaRG_GCLM: Life Technologies and Expression Analysis (LTEA) Assay for Glutamate-cysteine ligase regulatory (GCLM) using HepaRG (AID 2283500)
Outline: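 Differentiated human HepaRG cells exposed 48 h in serum-free induction medium to 8-point half-log concentrations (top 100 uM, 0.5% DMSO), in duplicate. GCLM mRNA quantified by qRT-PCR, normalized to ACTB, GAPDH, POLR2A; bidirectional fitting versus DMSO.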

[12] = read-out: Glutathione S-transferase M3 (GSTM3), GSTM3 (gene 2947); test: LTEA_HepaRG_GSTM3: Life Technologies and Expression Analysis (LTEA) Assay for Glutathione S-transferase M3 (GSTM3) using HepaRG (AID 2283501)
Outline: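 GSTM3 transcript levels came from Fluidigm TaqMan qRT-PCR normalized to three housekeeping genes, fitted in both directions against DMSO. HepaRG cultures received chemicals for 48 h in serum-free induction medium (0.5% DMSO), 8 half-log concentrations up to 100 uM, duplicate.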

[13] = read-out: Heat shock 70 kDa protein 1 (HSPA1A), gene 3303; test: LTEA_HepaRG_HSPA1A: Life Technologies and Expression Analysis (LTEA) Assay for Heat shock 70 kDa protein 1 (HSPA1A) using HepaRG (AID 2283502)
Outline: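 Differentiated human HepaRG cells in serum-free induction medium were exposed in duplicate for 48 h to eight concentrations (top 100 uM, half-log steps, 0.5% DMSO). HSPA1A mRNA was quantified by qRT-PCR, normalized to ACTB, GAPDH and POLR2A, and fitted bidirectionally against DMSO.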

[14] = read-out: Hypoxia-inducible factor 1-alpha (Homo sapiens) (UniProt Q16665); test: LTEA_HepaRG_HIF1A: Life Technologies and Expression Analysis (LTEA) Assay for Hypoxia-inducible factor 1 (HIF1A) Trancription factor using HepaRG (AID 2283503)
Outline: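 HepaRG, 48 h exposure, 8-pt half-log series from 100 uM, 0.5% DMSO vehicle, duplicates. Readout: HIF1A transcript by qRT-PCR (Fluidigm array), housekeeping-normalised. Bidirectional curve fit vs DMSO baseline.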

[15] = read-out: 3-Hydroxy-3-Methylglutaryl-CoA Synthase 2 (HMGCS2), HMGCS2 (gene 3158); test: LTEA_HepaRG_HMGCS2: Life Technologies and Expression Analysis (LTEA) Assay for 3-Hydroxy-3-Methylglutaryl-CoA Synthase 2 (HMGCS2) using HepaRG (AID 2283504)
Outline: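 Readout is HMGCS2 transcript by qRT-PCR, housekeeping-normalised (ACTB/GAPDH/POLR2A) and fitted bidirectionally against 0.5% DMSO. Differentiated HepaRG cells received chemicals 48 h, duplicate wells, eight half-log concentrations topping at 100 uM.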

HGF (gene 3082) = test: LTEA_HepaRG_HGF: Life Technologies and Expression Analysis (LTEA) Assay for Hepatocyte Growth Facto (HGF) using HepaRG (AID 2283505)
Outline: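 HGF transcript was quantified by TaqMan qRT-PCR against three housekeeping genes after 48 h treatment of HepaRG cells. Exposure ran in duplicate over eight half-log steps topping at 100 uM in 0.5% DMSO vehicle.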

[16] = read-out: Insulin Like Growth Factor 1 (IGF1), IGF1 (gene 3479); test: LTEA_HepaRG_IGF1: Life Technologies and Expression Analysis (LTEA) Assay for Insulin Like Growth Factor 1 (IGF1) using HepaRG (AID 2283506)
Outline: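 Differentiated human HepaRG cells were dosed for 48 h in serum-free induction medium with 0.5% DMSO, eight half-log concentrations up to 100 uM, in duplicate. IGF1 mRNA was quantified by qRT-PCR normalized to ACTB, GAPDH, POLR2A; bidirectional fitting versus DMSO.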

[17] = read-out: Intercellular Adhesion Molecule 1 (ICAM1), ICAM1 (gene 3383); test: LTEA_HepaRG_ICAM1: Life Technologies and Expression Analysis (LTEA) Assay for Intercellular Adhesion Molecule 1 (ICAM1) using HepaRG (AID 2283507)
Outline: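 ICAM1 transcript levels measured by qRT-PCR, normalized to three housekeeping genes (ACTB, GAPDH, POLR2A), after 48 h chemical exposure of HepaRG cells. Duplicate eight-point half-log series from 100 uM in 0.5% DMSO; gain or loss fitted against vehicle.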

[18] = read-out: Insulin-like growth factor-binding protein 1 (IGFBP1), IGFBP1 (gene 3484); test: LTEA_HepaRG_IGFBP1: Life Technologies and Expression Analysis (LTEA) Assay for Insulin-like growth factor-binding protein 1 (IGFBP1) using HepaRG (AID 2283508)
Outline: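 Read-out is qRT-PCR transcript level normalized to three housekeeping genes, fitted in both directions against 0.5% DMSO. Differentiated HepaRG cells received eight half-log concentrations (top 100 uM) in duplicate for 48 h in serum-free induction medium.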

Measured: AC50

Sequence of Hypoxia-inducible factor 1-alpha (Homo sapiens) (Q16665 whole entry, looked up): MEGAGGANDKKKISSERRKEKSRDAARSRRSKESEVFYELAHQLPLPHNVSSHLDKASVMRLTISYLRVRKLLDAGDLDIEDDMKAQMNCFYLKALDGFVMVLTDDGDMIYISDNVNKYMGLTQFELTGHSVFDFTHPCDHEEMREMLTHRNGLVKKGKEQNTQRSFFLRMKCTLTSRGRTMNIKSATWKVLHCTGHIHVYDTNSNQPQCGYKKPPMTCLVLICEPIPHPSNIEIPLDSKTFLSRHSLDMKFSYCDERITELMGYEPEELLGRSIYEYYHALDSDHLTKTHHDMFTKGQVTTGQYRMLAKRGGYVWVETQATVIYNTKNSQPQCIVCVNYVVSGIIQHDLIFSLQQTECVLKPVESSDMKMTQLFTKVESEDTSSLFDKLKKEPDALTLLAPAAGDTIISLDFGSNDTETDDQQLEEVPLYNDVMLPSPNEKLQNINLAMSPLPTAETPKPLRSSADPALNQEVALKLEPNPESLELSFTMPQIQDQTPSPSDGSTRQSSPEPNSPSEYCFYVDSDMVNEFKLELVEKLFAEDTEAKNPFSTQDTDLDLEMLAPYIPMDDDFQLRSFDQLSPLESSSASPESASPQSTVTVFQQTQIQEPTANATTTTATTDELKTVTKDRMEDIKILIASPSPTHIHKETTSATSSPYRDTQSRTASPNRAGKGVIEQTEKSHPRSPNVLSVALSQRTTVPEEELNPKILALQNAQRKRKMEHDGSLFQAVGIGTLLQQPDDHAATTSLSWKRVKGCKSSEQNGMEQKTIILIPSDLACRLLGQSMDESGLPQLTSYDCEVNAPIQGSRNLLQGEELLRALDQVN
Sequence of Cytochrome P450 3A4 (Homo sapiens) (P08684 whole entry, looked up): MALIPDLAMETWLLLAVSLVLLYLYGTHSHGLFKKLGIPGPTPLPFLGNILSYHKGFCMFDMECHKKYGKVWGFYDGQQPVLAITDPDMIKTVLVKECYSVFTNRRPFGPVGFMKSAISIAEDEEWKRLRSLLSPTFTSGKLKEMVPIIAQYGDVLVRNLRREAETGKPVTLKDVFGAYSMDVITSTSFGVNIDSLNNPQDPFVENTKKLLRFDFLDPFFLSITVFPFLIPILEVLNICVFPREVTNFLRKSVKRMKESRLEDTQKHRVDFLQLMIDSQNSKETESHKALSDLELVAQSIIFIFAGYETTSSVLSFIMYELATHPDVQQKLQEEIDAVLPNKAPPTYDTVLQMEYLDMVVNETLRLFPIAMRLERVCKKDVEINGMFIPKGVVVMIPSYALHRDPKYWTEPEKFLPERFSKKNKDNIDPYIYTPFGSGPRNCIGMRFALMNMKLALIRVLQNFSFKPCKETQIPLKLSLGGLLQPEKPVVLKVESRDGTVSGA
Sequence of Cytochrome P450 3A7 (Homo sapiens) (P24462 whole entry, looked up): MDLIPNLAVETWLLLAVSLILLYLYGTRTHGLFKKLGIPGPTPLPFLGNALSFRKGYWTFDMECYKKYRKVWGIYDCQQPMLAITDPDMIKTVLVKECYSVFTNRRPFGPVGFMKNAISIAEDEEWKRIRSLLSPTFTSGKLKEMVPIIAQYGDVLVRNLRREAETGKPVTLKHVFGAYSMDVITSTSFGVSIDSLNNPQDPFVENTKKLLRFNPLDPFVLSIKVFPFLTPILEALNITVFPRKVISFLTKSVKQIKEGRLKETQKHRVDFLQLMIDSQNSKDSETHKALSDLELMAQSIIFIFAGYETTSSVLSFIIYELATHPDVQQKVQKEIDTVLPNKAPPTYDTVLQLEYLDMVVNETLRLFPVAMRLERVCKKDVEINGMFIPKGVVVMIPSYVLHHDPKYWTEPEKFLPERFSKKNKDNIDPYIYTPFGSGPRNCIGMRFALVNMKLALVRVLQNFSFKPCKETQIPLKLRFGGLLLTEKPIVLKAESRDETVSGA

CC(C)(C)c1ccccc1O
active: [1] 12.6 µM | [6] 4.77 µM
inactive: all other assays above

Cc1cc(C)cc(C)c1
inactive: all assays above

Oc1c(Cl)cc(Cl)cc1Cl
not listed: [1] | [6] | CYP3A5 (gene 1577) | [8] | HGF (gene 3082)
inactive: all other assays above

Clc1cccc(Cl)c1
inactive: all assays above
